Each structure is given as a SMILES string. About 83,000 compounds went through this panel and 20% of them were active in at least one assay; those are over-represented in the sample as a whole.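 The endpoint reported here, percent growth, reads 100 for growth as untreated, 0 for no net growth and -100 for all cells dead.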 A number with no mark means an inactive call. The source made the active and inactive calls. How the source made its calls: active means growth percent below 10; inactive means the rest.

What all share (assay): NCI-60 one-dose screen, 48 h (100 = growth as untreated, 0 = no growth, -100 = all killed)
The test system of test [1] is HCT-15 colon. To be noted: 10 µM unless noted.
Test [2] concerns HT29 colon. To be noted: 10 µM unless noted.
Test [3] concerns SNB-75 CNS. Conditions: 10 µM unless noted.
In test [4] the test system is SNB-19 CNS. Conditions: 10 µM unless noted.
The test system of test [5] is U251 CNS. Conditions: 10 µM unless noted.
Test [6] relates to PC-3 prostate. To be noted: 10 µM unless noted.
Test [7] relates to SK-MEL-5 melanoma. Conditions: 10 µM unless noted.
In test [8] the test system is UACC-62 melanoma. To be noted: 10 µM unless noted.
For test [9], the system named is LOX IMVI melanoma. Conditions: 10 µM.
Test [10] concerns SK-MEL-28 melanoma. Conditions: 10 µM unless noted.

Regarding `CN(C)c1ccc(/C=C/c2cc[n+](C)c(/C=C/c3ccc(N(C)C)cc3)c2)cc1`, the growth in test [1] is 19.5%; in test [2] it was -7.82% (active); in test [3], 22.3%; in [4] it was 27%; in test [5], 15.3%; in test [6], 3.98% (active). Besides, the growth in [7] was -95.6% (active); in [8] it was 12.3%; in [9], 12.3%; in test [10], 20.6%.
On to `O=C(Nc1ccc(Cl)c(Cl)c1)Nc1ccccc1O`, for which the growth in [1] is 78.5%; in test [2] it was 112%; in test [3], 67%; in test [4], 85.8%; in test [5], 85.7%; in test [6] it was 38.1%. Besides, the growth in test [7] was 74.5%; in test [8], 42.8%; in test [9], 70.4%; in test [10], 107%.
As to `CCOC(=O)NC(/C=C/c1ccccc1)NC(=O)OCC`, the growth was 105% in [1]; 101% in [2]; 96.6% in [3]; 98.4% in [4]; 94.5% in test [5]; 96.9% in [6]. In addition, the growth is 106% in test [7], 97.7% in test [8], 99.8% in test [9] and 105% in test [10].
Take `Cc1ccccc1N=C(N)Nc1ccccc1C` (tested in a mixture with another compound): the growth in test [1] was 66.5%; in [2], 97.3%; in test [3], 99.5%; in [4], 89.1%; in test [5], 84%; in [6], 70.7%. Further, the growth in [7] is 73.1%; in test [8] it was 90.5%; in test [9], 93%; in test [10], 105%.
With `CC1=CC(=O)C=CC1(C)C(Cl)(Cl)Cl` (stereo not given), the growth in test [1] was 97.3%; in test [2] it was 83.1%; in [3], 109%; in [4], 92%; in test [5], 83.1%; in test [6], 92.9%. Besides, the growth in test [7] was 103%; in test [8] it was 95.7%; in test [9] it was 93%; in test [10] it was 102%.
In the case of `c1ccc(C2NCCNC2c2ccccc2)cc1` (stereo not given), the growth in test [1] was 102%; in test [2], 101%; in test [3], 87.5%; in test [4], 102%; in test [5] it was 107%; in [6], 98.6%. Also, the growth in [7] was 104%; in test [8], 102%; in test [9] it was 99.1%; in test [10] it was 111%.
On to `OC(CSc1ccccc1)CN1CCN(c2ccc(Cl)cc2)CC1` (stereo not given), for which the growth was 96.1% in test [1]; 101% in test [2]; 91.3% in test [3]; 94.7% in test [4]; 95.2% in test [5]; 94.3% in [6]. The growth in test [7] was 89.2%; in test [8] it was 82.2%; in test [9] it was 93%; in test [10], 110%.
Consider `CC(C)Nc1ccc(Nc2ccc(NC(C)C)cc2)cc1`, for which the growth in test [1] was 92.9%; in [2] it was 26.9%; in test [3], 79.7%; in [4], 28.6%; in test [5], 16.9%; in test [6], 38.8%. For the same compound, the growth is 33.2% in test [7], 36.6% in test [8], 39.9% in test [9] and 50.8% in [10].
Consider `CC(C)c1ccc(C(=O)OC2CCCC2)cc1`, for which the growth in test [1] is 95.3%; in test [2] it was 113%; in test [3], 90.4%; in test [4], 102%; in test [5], 109%; in [6], 89.9%. Besides, the growth was 98.7% in test [7], 97.7% in test [8], 95% in test [9] and 108% in test [10].
Take `Cc1nc(Sc2nc3ccc([N+](=O)[O-])cc3s2)sc1C`: the growth in [1] was -21.2% (active); in test [2] it was 10.2%; in test [3] it was 53.1%; in test [4], 35.4%; in test [5], 27.2%; in test [6] it was 23%. Besides, the growth in test [7] was 41.1%; in test [8] it was -15.4% (active); in test [9], -46.4% (active); in [10], 27.8%.
Take `NC(=S)Nc1ccc2c(c1)Cc1ccccc1-2`: the growth was 95.7% in [1]; 87.8% in test [2]; 73.8% in test [3]; 87.7% in test [4]; 83.7% in test [5]; 71% in [6]. Besides, the growth in [7] is 88.9%; in test [8] it was 77.3%; in [9], 91.4%; in test [10], 103%.
For the compound `CC(=O)OC1CC2CCC1(C)C2(C)C` (stereo not given), the growth in test [1] is 98.9%; in test [2], 96%; in [3], 93.5%; in test [4], 103%; in test [5], 103%; in [6], 93.2%. Moreover, the growth was 106% in test [7], 92.6% in test [8], 101% in test [9] and 105% in [10].
Consider `CCN(CC)CC(O)c1cc(-c2ccc(Cl)cc2)nc2cc(Cl)ccc12` (stereo not given), for which the growth is 25.1% in test [1]; -50.1% (active) in test [2]; 38.3% in [3]; 56.8% in [4]; 8.59% (active) in test [5]; 28.5% in [6]. In addition, the growth is -95.6% (active) in test [7], -56.6% (active) in [8], 11% in test [9] and -56.6% (active) in [10].
With `O=C1/C(=C/c2ccccn2)CCc2ccccc21`, the growth in test [1] is 95.3%; in test [2], 97.6%; in [3], 97.7%; in test [4] it was 97%; in test [5] it was 100%; in test [6], 94.6%. Also, the growth in test [7] is 97.2%; in [8] it was 97.5%; in test [9] it was 86.5%; in test [10], 111%.

The values above are taken from PubChem BioAssay (NCI).
